# Screening results from PubChem BioAssay.
# The list is not random: actives were taken first. Their share in the collection is about 6.9%.
# KB-V1 cytotox: KB-V1 MDR subline cytotoxicity. KB-V1 MDR cells viability, CellTiter-Glo, 72 h. Potency, µM (titrated, usually from 46.1 µM), most hits filed as cytotoxic. 400,000 tested, 3.4% active. AID 1347076; further: potency means the concentration at half of the fitted maximal effect; on the % scale 0 is the no-effect control and ±100 the full control effect; nearly all actives have a fitted effect of over 60% in size
#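 Following 72 h at 37 degrees C with compound, KB-V1 cell viability was read by CellTiter-Glo luminescence, medium being phenol-red-free DMEM plus 10% FBS; concentration-response parameters came from normalized, curve-fitted qHTS data.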
# S-ASM inh: blocks human secretory acid sphingomyelinase | P17405 | placental ASM, HMU-PC fluorogenic substrate, 60 min | Potency, µM (highest dose often 57.5 µM), inactives show top-dose activity change, negative = inhibition, usual class: inhibitors | 340,000 tested, 0.006% active; further: potency means the concentration at half of the fitted maximal effect
# Target sequence (P17405 47-631 limits assumed): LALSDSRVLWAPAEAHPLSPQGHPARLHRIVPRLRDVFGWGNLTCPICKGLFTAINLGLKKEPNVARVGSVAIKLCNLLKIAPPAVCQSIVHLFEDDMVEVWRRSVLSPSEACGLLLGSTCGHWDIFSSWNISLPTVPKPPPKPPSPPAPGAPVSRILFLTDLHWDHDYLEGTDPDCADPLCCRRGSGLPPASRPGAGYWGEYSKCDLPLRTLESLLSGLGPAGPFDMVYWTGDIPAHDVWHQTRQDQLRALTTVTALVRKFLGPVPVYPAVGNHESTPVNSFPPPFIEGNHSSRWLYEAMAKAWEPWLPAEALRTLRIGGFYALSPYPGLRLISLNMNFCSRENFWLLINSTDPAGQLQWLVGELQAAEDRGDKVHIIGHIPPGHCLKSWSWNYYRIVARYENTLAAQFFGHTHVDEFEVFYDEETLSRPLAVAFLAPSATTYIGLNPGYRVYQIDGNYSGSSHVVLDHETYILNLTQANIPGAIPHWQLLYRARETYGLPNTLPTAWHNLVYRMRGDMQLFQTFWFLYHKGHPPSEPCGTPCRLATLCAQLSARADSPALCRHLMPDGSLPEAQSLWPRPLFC
#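 HMU-PC0 cleavage (9 uM final) by human placental ASM, 60 min at 37 °C following 10 min compound exposure at RT; stopped at pH 10, fluorescence Ex 386/Em 447 nm.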
# Giardia killer: kills Giardia lamblia; 340,000 tested, 0.15% active; activity change, % at 7.66 µM, hits read low; Giardia lamblia trophozoite viability; in the data active means activity change below about -80%; inconclusive means between about -30% and that limit;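 further: parasites exposed to compound for two days anaerobically before the ATP read; on the % scale 0 is the no-effect control and ±100 the full control effect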
#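 Trophozoite viability was measured as ATP-dependent luminescence, read 15-30 min after reagent addition. Before that, parasites at 100 cells/well were exposed to compounds for 48 h, anaerobically, at 37 deg C.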
# KB-3-1 cytotox: kills parental KB-3-1 adenocarcinoma cells; 400,000 tested, 1.4% active; AID 1347075; Potency, µM (titrated, usually from 46.1 µM), actives largely listed as cytotoxic; KB-3-1 viability, CellTiter-Glo ATP luminescence, 72 h; further: potency means the concentration at half of the fitted maximal effect; on the % scale 0 is the no-effect control and ±100 the full control effect; nearly all actives have a fitted effect of over 60% in size
#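 KB-3-1 cells, DMEM (no phenol red) + 10% FBS; compound by pin transfer, 72 h, 37 °C. Readout: CellTiter-Glo luminescence after 10 min. Data normalized, curve-fitted.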
# MCF10A rereplic: DNA re-replication induction in MCF 10a cells. MCF 10A DNA re-replication, Hoechst nuclear intensity, 48 h. Potency, µM (highest dose often 46.1 µM), for inactives: top-dose activity, positive = re-replication, usual class: activators. 350,000 tested, 2.9% active; further: potency means the concentration at half of the fitted maximal effect; % of control where 0% means no effect; nearly all actives have a fitted effect of over 50% in size
# SW480 rereplic: DNA re-replication induction in SW480 cells. SW480 DNA re-replication, Hoechst DNA content imaging, 48 h. Potency, µM (highest dose often 46.1 µM), for inactives: at the top dose re-replication activation, hits mostly activators. 340,000 tested, 1.8% active; further: potency means the concentration at half of the fitted maximal effect; % of control where 0% means no effect; nearly all actives have a fitted effect of over 55% in size
#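 Compounds, transferred as 23 nL by pin tool, were incubated with cells for 48 hr; DNA content per nucleus was then quantified by Hoechst staining and fluorescence plate imaging.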
# Starred values were filed as active, the others as inactive; i = inactive; ? = inconclusive; . = no result shown; ! = not confirmed by another sample; [ ] = remark or other dose. Unless noted, the call rests on the fitted dose curve; in most records, active means well fitted curve in the direction sought with a large enough effect; inconclusive means small, poorly fitted or top-dose-only effect, or another doubt; inactive means no such curve, though single readings can be large; an effect the other way counts as inactive or inconclusive.
SMILES,KB-V1 cytotox,S-ASM inh,Giardia killer,KB-3-1 cytotox,MCF10A rereplic,SW480 rereplic
CC1CCN(C(=O)COC(=O)c2cc(Cl)c3c(c2)OCO3)CC1,21µM*,5%,-5,i,-2%,-1%
CS(=O)(=O)N1CCCC(C(=O)N2CCc3ccccc3C2)C1 (centres undefined),i,4%,20,i,2.9µM*,10µM*
CCOc1ccc(CN2C(=O)c3ccccc3Sc3ccc(C(=O)NCCCN4CCOCC4)cc32)cc1,?,-2%,-6,18µM*!,21µM*,?
Cc1cc(C)cc(OCC(=O)Nc2cccc(S(=O)(=O)NC3=NCCC3)c2)c1,i,1%,-15,?,?,21µM*
CCN(CC)S(=O)(=O)c1nnc(NC(=O)COc2ccc(C)cc2)s1,i,.,.,i,.,.
CN(C)CC(CCC(CN(C)C)C(=O)c1ccccc1)C(=O)c1ccccc1 (centres undefined),8.2µM*,2%,3,16µM*,?,?
COc1ccc(NC(=O)C(C)(C)Oc2ccc(Cl)cc2)cn1,15µM*,2%,10,i,1%,-2%
COc1ccc(-n2ncc3c(SCC(=O)N4CCN(c5ccccc5OC)CC4)ncnc32)cc1,9.2µM*,-2%,8,i,?,1%
CCCC[C@H]1COCCS(=O)(=O)N1Cc1ccc(F)cc1,?,4%,6,?,0%,-9%
Cc1ccc(-c2c(C(=O)N3CCN(c4ccc(F)cc4)CC3)oc(=O)c3ccccc23)cc1,?,.,.,i,.,.
Fc1ccc(-c2oncc2-c2nnnn2-c2ccccc2)cc1F,i,-3%,11,i,1%,-2%
CC(/C=N/NC(=S)Nc1cccc(S(=O)(=O)N(C)C)c1)c1ccccc1 (centres undefined),21µM*,-1%,9,i,-3%,-7%
CCc1ccc(NC(=O)CSc2nc3ncc(Br)cc3[nH]2)cc1,i,-5%,0,i,12µM*,-6%
C=CCSc1nccc(-c2nn(-c3ccc(C)cc3)ccc2=O)n1,3.7µM*,0%,25,6.5µM*,8.2µM*,?
Cc1ccccc1N=C1NC(=O)/C(=C/c2cccn2C)S1,7.3µM*,-9%,-23,?,?,?
Cc1cccc(N(CC(=O)N2CCN(c3ccccc3F)CC2)S(C)(=O)=O)c1,i,6%,0,i,-2%,0%
O=C(Cc1n[nH]c(=O)c2ccccc12)OCC(=O)c1ccc2c(c1)OCCO2,?,-2%,11,1.5µM*,2.1µM*,4.6µM*
COc1ccc(OCC(O)Cn2c(=N)n(CCN3CCCCC3)c3ccccc32)cc1 (centres undefined),i,2%,-13,?,26µM*,?
Cn1cc(CN2CCN(c3ncccn3)CC2)c(-c2cccc(Cl)c2)n1,?,0%,-6,i,21µM*,6%
Cc1ccc2c(c1)c1c(n2CC(O)Cn2nc(C)c(Br)c2C)CCCC1 (centres undefined),21µM*,-18%,6,?,23µM*,9%
CC(C)(C)c1ccc(OCCCNCc2ccccc2)cc1,i,-4%,-10,?,23µM*,23µM*
Cc1ccc2c3c1C(=O)C(=O)N3C(C)(C)CC2C (centres undefined),i,-9%,-3,i,26µM*,?
C/C(=N\NC(=O)c1ccccc1-n1cccc1)c1ccccn1,i,.,.,10µM*,.,.
COC(=O)c1ccc2nc(-c3cccc(Br)c3)c(CC3CCCCC3)n2c1,13µM*,.,.,?,.,.
O=C(c1ccccc1)c1sc(N2CCCCCC2)nc1-c1ccccc1,?,-8%,-2,?,?,29%
O=C(Nc1ccc(Cl)cc1)C1CCC(=O)N1Cc1ccccc1Cl (centres undefined),?,0%,0,i,13%,-5%
Cc1ncc([N+](=O)[O-])n1C[C@H](O)CCl,.,.,.,.,10%[20.6 µM],0%[20.6 µM]
